pPAFAH inh – inhibitors of human plasma PAF acetylhydrolase (pPAFAH). actives 1.5% (n = 330,000). recombinant pPAFAH, FP-rhodamine probe fluorescence polarization. inhibition, % at 3.39 µM. Q13093;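 active means inhibition above the mean inhibition across the screen plus 3 SD, cut at about 25% in these data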;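 further: inhibitors block binding of the rhodamine activity-based probe so polarization drops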
HTRA1 inhibitor – blocks human HTRA1 serine peptidase; Q92743; recombinant HTRA1, FP-rhodamine activity-based probe, fluorescence polarization; inhibition, % at 5.96 µM; actives 0.5% (n = 340,000); AID 504803; in the data active means inhibition above about 36%
PAFAH1B3 inh – PAFAH1B3 (human) inhibition. Q15102. recombinant PAFAH1B3, FP-rhodamine probe, fluorescence polarization. inhibition, % at 3.39 µM. actives 0.28% (n = 340,000). AID 492972;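 active means inhibition above the screen-wide average of all tested compounds plus 3 SD, cut at about 25% in these data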
Target sequence (Q15102 whole entry, looked up): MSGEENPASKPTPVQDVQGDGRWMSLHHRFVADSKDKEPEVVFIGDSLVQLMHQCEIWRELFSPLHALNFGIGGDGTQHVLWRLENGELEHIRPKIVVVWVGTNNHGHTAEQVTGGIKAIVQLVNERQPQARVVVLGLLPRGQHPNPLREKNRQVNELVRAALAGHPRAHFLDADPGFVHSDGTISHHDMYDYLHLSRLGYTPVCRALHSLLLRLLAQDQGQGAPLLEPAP
PAFAH2 inh – inhibitors of human PAFAH2 | Q99487 | recombinant PAFAH2, FP-rhodamine activity probe, fluorescence polarization | inhibition, % at 3.39 µM | actives 0.99% (n = 340,000) | AID 492956;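 active means inhibition above the mean over all tested compounds plus 3 SD, cut at about 30% in these data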;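 further: inhibitors block probe labeling of enzyme so polarization drops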
DAGLB inh – blocks human DAGLB lipase activity; Q8NCG7; HEK293T DAGLB membrane lysate, EnzChek fluorogenic substrate; inhibition, % at 5.17 µM; actives 0.059% (n = 340,000); AID 504411; in the data active means inhibition above about 34%
PAFAH1B2 inh – inhibitors of human PAFAH1B2; recombinant PAFAH1B2, FP-rhodamine activity probe, fluorescence polarization; inhibition, % at 3.39 µM; actives 1.2% (n = 340,000);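 active means inhibition above the mean of all tested compounds plus 3 SD, cut at about 24% in these data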
Target sequence (P68402 whole entry, looked up): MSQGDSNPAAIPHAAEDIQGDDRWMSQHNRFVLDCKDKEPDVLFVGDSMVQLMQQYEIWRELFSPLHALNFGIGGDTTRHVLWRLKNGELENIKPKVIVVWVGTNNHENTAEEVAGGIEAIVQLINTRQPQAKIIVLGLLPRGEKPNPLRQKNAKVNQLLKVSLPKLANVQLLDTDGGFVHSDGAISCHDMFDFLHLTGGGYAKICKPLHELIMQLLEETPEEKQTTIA
Numbers stand for hits. Hits are enriched below; roughly 2.8% of the tested compounds scored in any of these assays.

How did Cc1c(Cc2ccccc2)sc(NC(=O)C(C)(C)C)c1C(N)=O do in these assays?
pPAFAH inh: inactive; HTRA1 inhibitor: inactive; PAFAH1B3 inh: inactive; PAFAH2 inh: inactive; DAGLB inh: inactive; PAFAH1B2 inh: inactive

Results for CCOc1ccc(OCCC(=O)OCC(=O)Nc2ccc(Cl)cn2)cc1 ?
pPAFAH inh: 24.7; HTRA1 inhibitor: inactive; PAFAH1B3 inh: inactive; PAFAH2 inh: inactive; DAGLB inh: inactive; PAFAH1B2 inh: inactive

How did COc1ccc2nc3oc(C(=O)N4CCC(C(N)=O)CC4)cc3cc2c1 do in these assays?
pPAFAH inh: 31; HTRA1 inhibitor: inactive; PAFAH1B3 inh: inactive; PAFAH2 inh: inactive; DAGLB inh: inactive; PAFAH1B2 inh: inactive

How did O=S1(=O)CCOC[C@H](c2ccccc2)N1Cc1cccc(Cl)c1 do in these assays?
pPAFAH inh: inactive; HTRA1 inhibitor: inactive; PAFAH1B3 inh: inactive; PAFAH2 inh: inactive; DAGLB inh: inactive; PAFAH1B2 inh: 29

What do the screens show for `COc1cccc(CNC(=O)CCn2ccc3cc(S(=O)(=O)N4CCC(C)CC4)ccc32)c1`?
pPAFAH inh: inactive; HTRA1 inhibitor: inactive; PAFAH1B3 inh: inactive; PAFAH2 inh: inactive; DAGLB inh: inactive; PAFAH1B2 inh: 25

What do the screens show for `Cc1ccc(SCC(=O)OCC(=O)N2CCN(C(=O)c3ccco3)CC2)c(C)c1`?
pPAFAH inh: 34; HTRA1 inhibitor: inactive; PAFAH1B3 inh: inactive; PAFAH2 inh: inactive; DAGLB inh: inactive; PAFAH1B2 inh: inactive

What do the screens show for `COc1cccc(C(=O)CC(C#N)c2ccc(F)cc2)c1` (stereo not drawn)?
pPAFAH inh: inactive; HTRA1 inhibitor: inactive; PAFAH1B3 inh: inactive; PAFAH2 inh: inactive; DAGLB inh: inactive; PAFAH1B2 inh: inactive

What do the screens show for `CCN(CC)c1ccc(/C=N/NC(=O)c2cccc(S(=O)(=O)Nc3ccccc3OC)c2)cc1`?
pPAFAH inh: inactive; HTRA1 inhibitor: inactive; PAFAH1B3 inh: inactive; PAFAH2 inh: inactive; DAGLB inh: inactive; PAFAH1B2 inh: inactive

What do the screens show for `Cc1ccc(NC(=O)[C@@H]2CCCN2S(=O)(=O)c2ccc(Cl)cc2)cc1`?
pPAFAH inh: inactive; HTRA1 inhibitor: inactive; PAFAH1B3 inh: inactive; PAFAH2 inh: inactive; DAGLB inh: inactive; PAFAH1B2 inh: inactive

Results for O=C(Oc1coc(CSc2nnc(NC(=O)C3CC3)s2)cc1=O)c1c(F)cccc1F ?
pPAFAH inh: inactive; HTRA1 inhibitor: inactive; PAFAH1B3 inh: inactive; PAFAH2 inh: inactive; DAGLB inh: inactive; PAFAH1B2 inh: inactive

Results for O=C(O)COc1ccccc1/C=N/NC(=O)CSc1nnc(SCc2ccc(Cl)cc2)s1 ?
pPAFAH inh: 27; HTRA1 inhibitor: inactive; PAFAH1B3 inh: inactive; PAFAH2 inh: inactive; DAGLB inh: inactive; PAFAH1B2 inh: 43

How did O=[N+]([O-])c1cc(S(=O)(=O)N2CCCCCC2)ccc1F do in these assays?
pPAFAH inh: inactive; HTRA1 inhibitor: inactive; PAFAH1B3 inh: inactive; PAFAH2 inh: inactive; DAGLB inh: inactive; PAFAH1B2 inh: 29

What do the screens show for `Cc1ccc(S(=O)(=O)NCCC(=O)N2CCN(S(=O)(=O)c3ccccc3)CC2)cc1C`?
pPAFAH inh: inactive; HTRA1 inhibitor: inactive; PAFAH1B3 inh: inactive; PAFAH2 inh: inactive; DAGLB inh: inactive; PAFAH1B2 inh: inactive

How did Cc1ccc(NC(=O)c2cc(=O)c3ccccc3o2)cc1 do in these assays?
pPAFAH inh: inactive; HTRA1 inhibitor: inactive; PAFAH1B3 inh: inactive; PAFAH2 inh: inactive; DAGLB inh: inactive; PAFAH1B2 inh: inactive

How did CNc1nc(-c2ccccn2)nnc1-c1ccccc1 do in these assays?
pPAFAH inh: inactive; HTRA1 inhibitor: inactive; PAFAH1B3 inh: inactive; PAFAH2 inh: inactive; DAGLB inh: inactive; PAFAH1B2 inh: inactive

What do the screens show for `Cc1c(Cc2ccccc2)sc(/N=C/c2c(O)ccc3ccccc23)c1C(N)=O`?
pPAFAH inh: 32; HTRA1 inhibitor: inactive; PAFAH1B3 inh: inactive; PAFAH2 inh: inactive; DAGLB inh: inactive; PAFAH1B2 inh: inactive

How did O=C(COC(=O)COc1ccc(Cl)cc1)Nc1cccnc1Cl do in these assays?
HTRA1 inhibitor: inactive; DAGLB inh: inactive

Results for CC(C)=CCC1=C(OCC(=O)O)C(=O)c2ccccc2C1=O ?
pPAFAH inh: inactive; HTRA1 inhibitor: inactive; PAFAH1B3 inh: 57; PAFAH2 inh: 35; DAGLB inh: inactive; PAFAH1B2 inh: inactive

Screens: PubChem BioAssay, The Scripps Research Institute Molecular Screening Center
